Reference: PubChem BioAssay (NCI)
About 83,000 compounds went through this panel and 20% of them were active in at least one assay; those are over-represented in the sample as a whole.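 Cells were grown in 96-well plates and exposed to the test compound at a single concentration for 48 hours; results are reported as percent growth, with values below 10 considered active.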 Activity calls are given as the source filed them.

system: SK-MEL-28 melanoma; experiment: NCI-60 one-dose screen, 48 h (100 = growth as untreated, 0 = no growth, -100 = all killed); details: 10 µM unless noted

| Compound | growth |
| --- | --- |
| CC1=C(C)C(=O)C(Nc2ccc(C)cc2)=C(Br)C1=O | 112% (inactive) |
| Cc1ccc(N2CCN(C3=C(Cl)C(=O)c4ncccc4C3=O)CC2)cc1 | 80.9% (inactive) |
| COc1ccc2[nH]cc(-c3nc(N)nnc3-c3cn(C)c4ccc(Br)cc34)c2c1 | 51.3% (inactive) |
| O=C(/C=C/c1ccccc1Cl)Nc1ncc(Cc2cc(Cl)ccc2Cl)s1 | 55.4% (inactive) |
| CN(C)S(=O)(=O)c1ccc(-c2nc(C(Cl)Cl)nc3cc(-c4ccc(F)cc4)nn23)cc1 | 27.1% (inactive) |
| Fc1ccc(-c2cn3c(-c4c[nH]c5ccc(Br)cc45)csc3n2)cc1 | 87.8% (inactive) |
| C#Cc1nc(/C=C/CCCCCCC(=O)NO)cs1 | 75.4% (inactive) |
| C#C[C@]1(O)CC[C@H]2[C@@H]3CC=C4c5sc(Nc6ncccc6C)nc5CC[C@]4(C)[C@H]3CC[C@@]21C | -78.7% (active) |
| CC(C)=CCC[C@](C)(O)[C@H]1CC[C@]2(C)[C@@H]1CC[C@@H]1[C@@]3(C)CC[C@H](N)C(C)(C)[C@@H]3CC[C@]12C | 108% (inactive) |
| Cc1cc2nc3c4cc(C#N)ccc4n(CCN(C)C)c3nc2cc1C | -50.1% (active) |
| N#Cc1c(-c2cccs2)cc(-c2cnccn2)nc1SCC(=O)N/N=C/c1ccncc1 | 112% (inactive) |
| CCOC(=O)c1cccc(NC2=C(Cl)C(=O)C(C)=C(C)C2=O)c1 | 110% (inactive) |
| c1ccc(-c2cn3c(-c4c[nH]c5ccccc45)csc3n2)cc1 | 71.9% (inactive) |
| Cc1cc(Br)ccc1-n1cc(C#N)c(N)c1C(=O)c1ccc(Br)cc1 | 102% (inactive) |
